Assay in all cases: NCI-60 one-dose screen, 48 h (100 = growth as untreated, 0 = no growth, -100 = all killed)
Holding throughout (conditions): 10 µM unless noted

The subject of experiment [1] is SR leukemia.
In experiment [2] the test system is RPMI-8226 leukemia.
The subject of experiment [3] is OVCAR-8 ovarian.
The test system of experiment [4] is OVCAR-5 ovarian.
For experiment [5], the system named is OVCAR-4 ovarian.
The subject of experiment [6] is SK-OV-3 ovarian.
Experiment [7] has as its system IGROV1 ovarian.
Experiment [8] relates to OVCAR-3 ovarian.
Experiment [9] deals with HS 578T breast.
In experiment [10] the test system is NCI/ADR-RES ovarian.
Experiment [11] relates to T-47D breast.
The subject of experiment [12] is BT-549 breast.
The test system of experiment [13] is MDA-MB-435 melanoma.
Experiment [14] deals with SW-620 colon.
For experiment [15], the system named is MCF7 breast.
For experiment [16], the system named is HCT-116 colon.
Experiment [17] has as its system KM12 colon.
For experiment [18], the system named is HCC-2998 colon.

Structures are written as SMILES. The panel holds about 83,000 compounds, 20% with a hit somewhere; the sample as a whole holds those more often.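 Results are percent growth after 48 hours of single-concentration exposure. 100 means growth as in untreated cells, lower positive values show inhibition; negative values down to -100 show cell death.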 Unmarked numbers belong to inactive results. Calls of active or inactive are those of the source. Rule for the calls: active = growth percent below 10; inactive = the rest.

In the case of `C=C(C)[C@@H]1C[C@H](O)Cc2cc(F)ccc2N1`, the growth is 83.2% in experiment [1]; 74.8% in experiment [2]; 96.5% in experiment [3]; 85.5% in experiment [4]; 108% in experiment [5]; 102% in experiment [6]. Further, the growth in experiment [7] was 108%; in [8], 111%; in experiment [9], 96.8%; in [10] it was 93.6%; in [11] it was 95.6%; in experiment [12], 98.1%. For the same compound, the growth was 97.7% in experiment [13]; 91.9% in experiment [14]; 103% in experiment [15]; 92.9% in [16]; 106% in [17].

`CCN(CC)c1ccc(/C=C2\Oc3ccc(O)c(I)c3C2=O)cc1`: the growth is 2.38% (active) in experiment [1]; 32.3% in experiment [2]; 61.7% in experiment [3]; 95.1% in [4]; 81.5% in experiment [5]; 79.5% in experiment [6]. The growth in [7] is 40.4%; in experiment [8] it was 19.1%; in experiment [9] it was 75.4%; in [10], 37.9%; in experiment [11], 55.1%; in [12], 54.4%. Moreover, the growth was 16.7% in experiment [13]; 43.2% in experiment [14]; 26.9% in [15]; 33.9% in [16]; 97.2% in [18]; 43.3% in experiment [17].

For `COc1ccc(C2CC(c3ccc(OC)cc3OC)=NN2c2ccc(S(N)(=O)=O)cc2)cc1` (stereo unspecified), the growth was 70.2% in experiment [1]; 2.07% (active) in [2]; 77% in experiment [3]; 99.4% in [4]; 80.2% in [5]; 105% in experiment [6]. Further, the growth in experiment [7] is 82.5%; in [8], 119%; in [9] it was 103%; in experiment [10], 89.4%; in experiment [11] it was 63.9%; in experiment [12], 76.7%. In addition, the growth in experiment [13] is 103%; in experiment [14], 101%; in experiment [15] it was 86%; in [16], 62.8%; in experiment [17] it was 86.4%.

As to `CCCN=C1NC(=O)/C(=C/c2nc(-c3ccc(OC)cc3)n3ccccc23)S1`, the growth in experiment [1] was 62.5%; in experiment [2] it was 74%; in experiment [3] it was 86.7%; in [4], 104%; in [5], 87.5%; in experiment [6] it was 98.1%. For the same compound, the growth is 94% in [7]; 61.9% in [8]; -8.63% (active) in experiment [9]; 83.6% in experiment [10]; 87.3% in experiment [11]; 90.5% in experiment [12]. Besides, the growth was 109% in [13]; 72.9% in experiment [14]; 77.5% in [15]; 26.3% in experiment [16]; 48.8% in [17].

Regarding `CCCCCCCCC(C)OC(=O)c1nn(C(C)=O)c2ccccc12` (stereo unspecified), the growth was 126% in [1]; 104% in experiment [2]; 95.7% in [3]; 104% in experiment [4]; 99.1% in experiment [5]; 109% in [6]. The growth in [7] is 105%; in experiment [8], 110%; in experiment [9] it was 101%; in [10], 101%; in experiment [11], 88.6%; in experiment [12], 95.4%. For the same compound, the growth in experiment [13] is 101%; in experiment [14] it was 103%; in experiment [15], 90.1%; in [16], 97%; in [17], 103%.

For `Cc1c(C(=O)/C=C/c2csc3ccccc23)[n+](=O)c2ccccc2n1[O-]`, the growth in experiment [1] was 13.5%; in experiment [2], 7.86% (active); in experiment [3] it was 21.1%; in [4], 94.5%; in experiment [5] it was 43.5%; in experiment [6], 76.4%. For the same compound, the growth in [7] was 16.6%; in experiment [8], -38.8% (active); in experiment [9], 93.9%; in experiment [10] it was 22.5%; in experiment [11], 21.5%; in [12], 20.1%. Further, the growth was 67.7% in experiment [13]; 26.3% in experiment [14]; 9.38% (active) in experiment [15]; 16% in experiment [16]; 48.4% in [17].

As to `COc1cc2c(=O)n(C3CCCCCC3)c3c4cc[nH]c4ncc3c2cc1OC`, the growth was 16.3% in experiment [1]; 66.4% in experiment [2]; 83.4% in experiment [3]; 76.2% in [4]; 93.4% in experiment [5]; 82.3% in experiment [6]. Moreover, the growth was 57.3% in experiment [7]; 89.1% in [8]; 42.4% in [9]; 89.1% in [10]; 84.8% in experiment [11]; 52.3% in experiment [12]. For the same compound, the growth in [13] is 86.9%; in [14], 70.8%; in [15], 49.9%; in [16] it was 72.6%; in experiment [18] it was 117%; in experiment [17], 24.4%.

In the case of `CC(C)C1=CC2=C(C=O)C[C@@H]3[C@](C)(CCC[C@@]3(C)C(=O)OCC#CCN3CCCC3)[C@H]2CC1`, the growth was 26.4% in experiment [1]; 33.8% in experiment [2]; 77.9% in experiment [3]; 88.1% in [4]; 78.1% in experiment [5]; 81.8% in experiment [6]. In addition, the growth is 75.4% in experiment [7]; 88.7% in [8]; 67.9% in experiment [9]; 82.2% in [10]; 54.7% in experiment [11]; 63.9% in [12]. Moreover, the growth in experiment [13] was 92.8%; in [14] it was 88%; in experiment [15] it was 85.7%; in experiment [16], 50.3%; in experiment [18] it was 93.9%; in experiment [17] it was 75.1%.

With `CCc1ccc(-c2ccc(=O)n(-c3ccc(S(N)(=O)=O)cc3)n2)cc1`, the growth in experiment [1] is -11.9% (active); in experiment [2], -29.9% (active); in [3] it was 51.2%; in experiment [4] it was 91.6%; in experiment [5], 74.5%; in experiment [6], 49.5%. For the same compound, the growth in [7] is -5.72% (active); in experiment [8], -56.8% (active); in experiment [9], 28.6%; in experiment [10] it was 1% (active); in [11], 33.4%; in experiment [12], 7.69% (active). Further, the growth in experiment [13] was -17.8% (active); in experiment [14] it was 7.19% (active); in experiment [15], 30.2%; in experiment [16], 16.8%; in [17], 13.6%.

Values taken from PubChem BioAssay (NCI).
